A selection: hits, their analogues and other compounds. The true share with any hit is near 10%.
HEK293 tox – kills HEK 293 cells | HEK 293 viability, ATP luminescence (CellTiter-Glo), 48-72 h | Potency, µM (top dose mostly 115 µM), inactives show at the top dose activity change, negative = cytotoxicity, most hits filed as inhibitors | hit rate 6.6% among 94,000 | AID 1345083; also: % is scaled to controls: 0 for no effect and ±100 for the full control effect; nearly all actives have a fitted effect of over 60% in size
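Luminescence from cellular ATP, measured with CellTiter-Glo, indicates HEK 293 viability. Cells plated at 250 cells/well are treated with compound for 48 or 72 hr at 37 degree Celsius before reagent addition.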
NIH3T3 tox – kills NIH 3T3 cells; AID 1345082; hit rate 4.3% among 94,000; NIH 3T3 viability, CellTiter-Glo ATP luminescence, 48-72 h; Potency, µM (series often up to 96.7 µM), for the others: top-dose activity change, negative = cytotoxicity, hits mostly inhibitors; also: % is scaled to controls: 0 for no effect and ±100 for the full control effect; nearly all actives have a fitted effect of over 55% in size
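Cells were seeded at 400 per well, treated with pin-transferred compound, and kept 48 or 72 hr at 37 °C before CellTiter-Glo addition and luminescence imaging of cellular ATP.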
NPR1 antag – antagonists of human natriuretic peptide receptor Npr1; P16066; HEK293 hNpr1 GloSensor cGMP, ANP-stimulated luminescence; Potency, µM (titrated, usually from 46.3 µM), for inactives: at the top dose activity change, negative = inhibition, actives largely listed as inhibitors; hit rate 1.6% among 76,000; AID 1347048; calls by dose curve; also: % is scaled to controls: 0 for no effect and ±100 for the full control effect; nearly all actives have a fitted effect of over 60% in size
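HEK293 cells stably expressing human Npr1 and cGMP GloSensor pGS-40F, loaded 2 h with 2% GloSensor reagent, given compound 30 min at room temperature. Luminescence read before and 20 min after 0.1 nM hNppA.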
FLuc inh-1 – Photinus pyralis luciferase inhibition. purified P. pyralis luciferase, luminescence, biochemical. hit rate 2.5% among 76,000. P08659. Potency, µM (top dose mostly 115 µM), hits mostly inhibitors. AID 1347043; also: % is scaled to controls: 0 for no effect and ±100 for the full control effect; nearly all actives have a fitted effect of over 65% in size
Target sequence (P08659 whole entry, looked up): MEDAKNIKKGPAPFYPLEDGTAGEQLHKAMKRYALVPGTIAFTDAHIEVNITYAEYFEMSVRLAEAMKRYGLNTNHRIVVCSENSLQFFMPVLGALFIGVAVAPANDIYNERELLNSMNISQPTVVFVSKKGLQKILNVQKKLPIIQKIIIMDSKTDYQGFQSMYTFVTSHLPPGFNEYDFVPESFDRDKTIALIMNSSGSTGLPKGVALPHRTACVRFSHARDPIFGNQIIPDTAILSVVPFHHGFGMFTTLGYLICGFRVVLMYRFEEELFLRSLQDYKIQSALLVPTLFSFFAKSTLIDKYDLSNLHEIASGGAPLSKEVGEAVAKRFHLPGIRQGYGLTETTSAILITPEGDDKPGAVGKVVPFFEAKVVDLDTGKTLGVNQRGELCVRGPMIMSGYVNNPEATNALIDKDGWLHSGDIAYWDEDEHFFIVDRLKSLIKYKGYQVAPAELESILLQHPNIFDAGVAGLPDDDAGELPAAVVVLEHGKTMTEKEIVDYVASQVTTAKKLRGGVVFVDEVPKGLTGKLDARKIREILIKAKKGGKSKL
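Cell-free enzyme assay, 10nM P. pyralis luciferase, luciferin and ATP each at 10uM. Inhibition profiled over a 6-point titration, read as luminescence.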
GPT2 inhibitor – inhibitors of human GPT2 alanine aminotransferase | Q8TD30 | Recombinant GPT2, coupled pyruvate oxidase/HRP Amplex Red fluorescence | Potency, µM (highest dose often 57.7 µM), for inactives: at the top dose activity change, negative = inhibition, most hits filed as inhibitors | hit rate 0.25% among 100,000 | AID 1671188; also: % is scaled to controls: 0 for no effect and ±100 for the full control effect; nearly all actives have a fitted effect of over 60% in size
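Recombinant GPT2 (10ng/uL) with 250uM a-KG and 2mM L-alanine, 30 min at room temperature, in HEPES pH 7.5 buffer. Pyruvate detected by pyruvate oxidase/HRP/Amplex Red fluorescence after 30 min in the dark; AOA (50uM) as positive control.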
FLuc SDR no ATP – binders stabilizing firefly luciferase, without ATP | AID 1963318 | shares compounds with FLuc inh-1 | Potency, µM (top dose mostly 32.7 µM), without a hit: top-dose activation (signal gain), actives largely listed as activators | hit rate 7.8% among 1,300 | Purified FLuc-C-HiBiT, Nano-Glo HiBiT luminescence, no ATP; also: nearly all actives have a fitted effect of over 55% in size
FLuc SDR ATP – firefly luciferase binding stabilization, ATP added; shares compounds with FLuc inh-1; purified FLuc-C-HiBiT + ATP, HiBiT complementation luminescence; Potency, µM (doses to about 32.7 µM), for inactives: at the highest dose activation (gain of signal), hits mostly activators; hit rate 8.7% among 1,300;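 also: signal reports ligand binding via conformational change of the enzyme rather than luciferase catalysis; % of control where 0% means no effect; nearly all actives have a fitted effect of over 55% in size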
FLuc inh-2 – firefly luciferase enzyme inhibition. Potency, µM (top dose mostly 32.7 µM), without a hit: at the highest dose activity change, negative = inhibition, hits mostly inhibitors. shares compounds with FLuc inh-1. hit rate 42% among 1,300. purified FLuc-C-HiBiT enzyme, luciferin luminescence; also: % is scaled to controls: 0 for no effect and ±100 for the full control effect; nearly all actives have a fitted effect of over 70% in size
The depositor's hits bear a star; [ ] = another dose, or the depositor's remark. Unless noted, calls follow the shape of the dose curve; as a rule, active = well fitted curve in the direction sought with a large enough effect; inconclusive = small, poorly fitted or top-dose-only effect, or another doubt; inactive = no such curve, though single readings can be large; an effect the other way counts as inactive or inconclusive. Potency is read from the fitted curve at half-maximal effect.

For COc1ccc2nc3n(c2c1)[C@@H](CNCc1ccccc1)COC3 the results were HEK293 tox inconclusive, NIH3T3 tox inconclusive, NPR1 antag inconclusive, FLuc inh-1 inactive and GPT2 inhibitor -9.7%[88.5 µM].
For COc1ccc(NC(=O)C2CCN(c3cc(C(F)(F)F)ncn3)CC2)cc1Cl the results were HEK293 tox inconclusive, NIH3T3 tox inconclusive, NPR1 antag inconclusive, FLuc inh-1 inactive and GPT2 inhibitor inactive.
Screening Clc1ccc(OCc2nc3ccccc3n2Cc2ccccc2)c(Cl)c1 returned FLuc SDR no ATP 15.2%, FLuc SDR ATP 10.7% and FLuc inh-2 inconclusive.
Cc1ccc(-c2nnc3ccc(NC4CCC4)nn23)nc1 was read as HEK293 tox inconclusive, NIH3T3 tox inconclusive, NPR1 antag -10.7%[70.6 µM], FLuc inh-1 inactive and GPT2 inhibitor inactive.
Screening Cc1ccc(S(=O)(=O)Nc2ccc(C)n(CC(=O)N3CCCCCC3)c2=O)cc1 returned HEK293 tox 3.7%, NIH3T3 tox inactive, NPR1 antag -0.8%, FLuc inh-1 inactive and GPT2 inhibitor inactive.
CCOc1ccccc1CNC(=O)C1CCN(C(=O)c2ncn3c2COC(c2ccccc2)C3)CC1 (stereo unspecified) was read as HEK293 tox -5.3%, NIH3T3 tox -21.1%, NPR1 antag -11.8%, FLuc inh-1 3.98µM*, GPT2 inhibitor inactive, FLuc SDR no ATP 11.7%, FLuc SDR ATP 2.21µM* and FLuc inh-2 3.13µM*.
COCCOC1CN(C2CCN(Cc3ccc(F)cc3F)CC2)C12CCCCC2 (stereo unspecified) was read as HEK293 tox inconclusive, NIH3T3 tox -22.9% and GPT2 inhibitor inconclusive.
Cc1ccc(-c2cccc(COc3cnc4c(ccn4CC(=O)O)c3)c2)cc1 was read as HEK293 tox inconclusive, NIH3T3 tox -21.6%[138 µM], NPR1 antag 3.2%[70.6 µM], FLuc inh-1 7.94µM*, GPT2 inhibitor inactive, FLuc SDR no ATP 13.0%[49.3 µM], FLuc SDR ATP 11.8%[49.3 µM] and FLuc inh-2 inconclusive.
Screening CC(C)(C)c1cc(Br)cc([C@H](CC(=O)O)NC(=O)CNC(=O)c2cc(O)cc(NC3=NCC(O)CN3)c2)c1 (stereo partly specified) returned GPT2 inhibitor -6.0%.
For O=C(NCc1ccccc1Cl)c1ccc2nnc(Cc3ccco3)n2c1 the results were HEK293 tox inconclusive, NIH3T3 tox inconclusive and GPT2 inhibitor inactive.
`COc1ncccc1-c1cc2c(ccn2Cc2ccncc2)c(N2CCOCC2)n1` gave HEK293 tox -30.0%[172 µM], NIH3T3 tox inconclusive, NPR1 antag -9.2%[70.6 µM], FLuc inh-1 inactive and GPT2 inhibitor inconclusive.
`CC(NC(=O)C1CCN(C(=O)c2ncn3c2COC(c2ccccc2)C3)CC1)c1ccc(F)cc1` (stereo unspecified) gave HEK293 tox 4.8%, NIH3T3 tox 0.4%, NPR1 antag -7.6%, FLuc inh-1 12.6µM*, GPT2 inhibitor inactive, FLuc SDR no ATP 13.3%, FLuc SDR ATP inconclusive and FLuc inh-2 4.95µM*.
Screening O=C(Nc1ccc(F)cc1F)c1cnc(-c2ccc(F)cc2)nc1-c1ccncc1 returned HEK293 tox -22.2%, NIH3T3 tox -14.7%, NPR1 antag -17.5%, FLuc inh-1 inactive and GPT2 inhibitor inactive.
For CCS(=O)(=O)N1CCC2(CC1)c1[nH]c3ccccc3c1CCN2C the results were HEK293 tox inconclusive, NIH3T3 tox -31.9%, NPR1 antag -1.3%, FLuc inh-1 inactive and GPT2 inhibitor 0.2%.
Screening COc1ccc(C#Cc2ccc(C(=O)N3CCC[C@@H](CO)C3)cc2)cc1 returned GPT2 inhibitor inactive.
